Inhibition data for 36 compounds are collected here from ChEMBL document CHEMBL1157539, “Thousands of chemical starting points for antimalarial lead identification” (Nature, 2010).

The subject of the assay is HepG2. The assay can be described thus: GSK_TCMDC: Percent inhibition of human HepG2 cell line. Test compounds present at 10uM. The format is functional.
Broadly, the Inhibition is the drop in the measured response relative to a control, in per cent. The low end stands for a response near the control, the high end for a response far below the control. For the compound `CCCCCCNC(=O)C1Cc2c([nH]c3ccc(Br)cc23)C2(CCN(Cc3ccccc3)CC2)N1` (stereo unspecified), the Inhibition is 100%.

Regarding `CCCCCN1CCCC(CNS(=O)(=O)c2cccc(C(=O)Nc3ccc(C(F)(F)F)cc3)c2)C1.O=C(O)C(F)(F)F` (stereo unspecified), the Inhibition was 27%.

Compound `COc1ccc2nc3cc(Cl)ccc3c(Nc3ccc(Sc4ccc(Nc5c6ccc(Cl)cc6nc6ccc(OC)cc56)cc4)cc3)c2c1.Cl` had an Inhibition of 1%.

In the case of `COc1ccc(CCN(C)CCCOc2ccc(NC(=O)COc3cccc4sc5ccccc5c(=O)c34)cc2)cc1OC`, the Inhibition is reported as 99%.

`O=C(Nc1ccc(-c2ccc(-c3nc4ccccc4[nH]3)s2)cc1)c1ccncc1` returned an Inhibition of 21%.

`COc1ccc2nccc([C@@H](O)CN3CCC(NCc4cc5cccnc5[nH]4)CC3)c2n1.O=C(O)C(=O)O` had an Inhibition of 7%.

Compound `O=C(N[C@@H](Cc1ccccc1)C(=O)NC1CCCCCC1)c1ccc(O)c(-c2cccc(C(F)(F)F)c2)c1` yielded an Inhibition of 0%.

In turn, `CCOC(=O)c1[nH]c2cc(Cl)cc(Cl)c2c1/C=C/C(=O)Nc1ccc(-c2cnc(NC(C)=O)[nH]2)cc1` returned an Inhibition of 45%.

Compound `CCCCOc1ccc(C(=O)C(CCC(CNC(C)(C)C)C(=O)c2ccc(OCCCC)cc2)CNC(C)(C)C)cc1.Cl` (stereo unspecified) showed an Inhibition of 100%.

`COC(=O)c1sc2ccccc2c1NC(=O)c1ccc(C)c(C)c1` came in with an Inhibition of 4%.

The compound `CC(C)(CNC(=O)[C@@H]1CCCN(CCOc2ccc(F)c(F)c2)C1)c1nc(-c2ccc(Cl)c(O)c2)c(-c2ccncc2)[nH]1.Cl` had an Inhibition of 72%.

On to `CCOC(=O)CCCCOc1c(OC)cc(Cc2cnc(N)nc2N)cc1OC`, for which the Inhibition is listed as 0%.

Take `Cc1ccc2c(-c3ccc([N+](=O)[O-])o3)cc(C)nc2c1`: the Inhibition came out at 20%.

For `Cc1oc(-c2cccc(Oc3ccccc3)c2)nc1CN(Cc1cnn(C)c1)C(C)C`, the Inhibition is recorded as 22%.

As for `CN1CCC(NCc2ccc(-c3cnc(NCc4ccccc4)nc3)cc2)CC1.O=C(O)C(F)(F)F`, the Inhibition is 23%.

For the compound `CCOc1ccc2nc3cc([N+](=O)[O-])ccc3c(N)c2c1`, the Inhibition amounted to 67%.

Take `Cc1cc(NCCC(=O)NCc2cccc(F)c2)nc(NCCc2ccc(F)cc2)n1.O=C(O)C(F)(F)F`: the Inhibition came to 0%.

Turning to `COc1ccc2nccc(N(C)CC3(O)CCC(NCc4cc5c(cn4)OCCO5)CC3)c2n1.Cl` (stereo unspecified), the Inhibition came to 1%.

Take `CCCCN1CC[C@@H](CCC(O)c2cc(OCCC)nc3ccc(OC)cc23)[C@@H](CC)C1.O=C(O)C(=O)O` (stereo partly specified): the Inhibition amounted to 23%.

`O=C(Nc1cccc(OCc2ccccc2)c1)c1ccc(CN2CCC(Cc3ccccc3)CC2)cc1` had an Inhibition of 41%.

For `Nc1ccc(Oc2ccc(Cc3cnc(N)nc3N)cc2)cc1`, the Inhibition is recorded as 10%.

Compound `COc1ccc(N2CCN(CCCCNC(=O)c3ccc(NC(=O)c4cc(C(F)(F)F)cc(C(F)(F)F)c4)cc3)CC2)cc1OC` returned an Inhibition of 9%.

`O=C(Nc1ccc(-c2nc3ccccc3[nH]2)cc1)c1ccc(S(=O)(=O)N2CCCCCC2)cc1` showed an Inhibition of 8%.

For the compound `COc1ccc(CCNCc2cc3c(C(C)(C)C)nn(-c4ccc(Cl)cc4)c3[nH]c2=O)cc1OC`, the Inhibition is 13%.

For the compound `COc1cccc(OC)c1CN1CCC(N(C)CCCCCCCCCN2CCC(OC(=O)Nc3ccccc3-c3ccccc3)CC2)CC1`, the Inhibition is recorded as 100%.

Turning to `CN(C)CCCN(C)c1cccc2c1nc(-c1cccnc1)n2CCNCc1ccccc1.O=C(O)C(F)(F)F`, the Inhibition was found to be 4%.

Compound `COc1ccccc1C1CCN(C2CCC(NC(=O)/C=C/c3cc(C(F)(F)F)cc(C(F)(F)F)c3)CC2)CC1` (stereo unspecified) had an Inhibition of 31%.

As to `COc1cccc(CC(=O)N2CCC(n3c(C)nc4ccc(F)cc43)CC2)c1`, the Inhibition came out at 0%.

As to `Cc1ccc(C(NC(=O)C2CCCCC2)c2ccc3cccnc3c2O)cc1` (stereo unspecified), the Inhibition came out at 69%.

In turn, `CC(=O)O.CC(C)c1ccc(C2CCN(CCCCNC(=O)c3ccc(NC(=O)c4ccc(C(F)(F)F)cc4)cc3)CC2)c(O)c1` showed an Inhibition of 47%.

Compound `COCCN1CCN(Cc2ccc(-c3ccc(-c4nc5cccc(C)c5[nH]4)s3)cc2)CC1.O=C(O)C(F)(F)F` had an Inhibition of 32%.

Turning to `Cc1[nH]c(C)c(-c2ccc(OCc3cc(F)cc(F)c3)nc2)c(=O)c1Cl`, the Inhibition is 20%.

As to `CC(=O)N[C@@H]1c2cc(C(C)=O)ccc2OC(C)(C)[C@@H]1O`, the Inhibition worked out at 15%.

`OC(COc1ccccc1-c1nc2ccccc2o1)CN1CCCN(CCc2ccccc2)CC1` (stereo unspecified) showed an Inhibition of 39%.

In the case of `O=C(NC1CCN(Cc2ccccc2)CC1)c1ccc(-c2nc3cc(Cl)c(F)cc3[nH]2)cc1`, the Inhibition turned out to be 13%.

As to `Nc1ncc(-c2ccc(F)cc2)cc1-c1nc2ccc(Cl)cc2[nH]1`, the Inhibition is 45%.
